From the supplement of paper PMC10127200
Where a name gives a salt, the structure may show the parent alone.

Tests used:
Assay in all cases: Euclidean distance of Cell Painting phenotypic profile (signed KS, 77 features) to DMSO centroid (dimensionless distance); 5 or 10 uM (library dependent); higher = stronger phenotypic change vs DMSO (phenoactivity)
Conditions in all cases: 48 h
786-O = tested on: 786-O
Summary of the method: (§1)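 Stained cells were imaged confocally at 20X with 9 fields per well, after 48 h of exposure to library compounds at 10 or 5 uM (set by library; 0.1% DMSO final). The cells were five cancer lines and a healthy fibroblast line. From the images, Harmony extracted 77 features, each expressed as a signed Kolmogorov-Smirnov statistic relative to same-plate vehicle wells. Phenoactivity is measured as Euclidean distance to the median vehicle profile, using plate-position-corrected, correlation-weighted profiles averaged across replicates at the top dose.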

A549 = tested on: A549
Summary of the method: as §1

DU145 = tested on: DU145
Summary of the method: as §1

FB = tested on: FB
Summary of the method: as §1

HEPG2 = tested on: HEPG2
Summary of the method: as §1

OVCAR4 = tested on: OVCAR4
Summary of the method: as §1

Structure (SMILES)	Euclidean distance (786-O)	Euclidean distance (A549)	Euclidean distance (DU145)	Euclidean distance (FB)	Euclidean distance (HEPG2)	Euclidean distance (OVCAR4)
O=C(Nc1c[nH]nc1-c1nc2ccc(CN3CCOCC3)cc2[nH]1)NC1CC1	3.05	3.01	3	2.87	2.74	2.7
O=C1CN(/N=C/c2ccc(-c3ccc([N+](=O)[O-])cc3)o2)C(=O)N1 [Dantrolene sodium]	0.573	0.503	1.37	0.968	0.758	1.01
CCCC(C)NC(=O)c1ccc(Cl)c(Cl)c1 (stereo not given)	0.75	0.663	0.911	1.24	0.75	0.568
CC1=C(/C=C/C(C)=C/C=C/C(C)=C/CO)C(C)(C)CCC1 [Vitamin A]	0.784	1.06	0.821	1.61	0.745	1.33
C[n+]1ccccc1/C=N/O [Pralidoxime chloride]	1.41	0.85	1.53	1.2	0.755	1.08
C[C@H]1COC2=C1C(=O)C(=O)c1c2ccc2c1CCCC2(C)C [Cryptotanshinone]	1.53	2.51	1.48	1.17	1.25	1.31
COc1cc2ncnc(Nc3cccc(Cl)c3)c2cc1OC [AG-1478 (Tyrphostin AG-1478)]	1.39	1.29	1.45	1.21	0.941	0.649
Cn1cc(-c2nc(N[C@@H]3CCCC[C@@H]3N)c(F)c3c2C(=O)NC3)cn1	2.54	2.93	2.88	2.99	1.85	2.99
CN(C)Cc1ccc(-c2nc3cccc4c3n2CCNC4=O)cc1	1.75	1.77	1.51	1.3	1.62	1.41
C1CNCCN1 [Piperazine]	1.04	1.08	0.846	1.09	0.402	1.67
C[C@@H](Oc1ccc2[nH]nc(/C=C/c3cnn(CCO)c3)c2c1)c1c(Cl)cncc1Cl	3.17	3.59	3.07	3.2	3.02	3.82
COc1cc2nc(N3CCN(C(=O)C4CCCO4)CC3)nc(N)c2cc1OC (stereo not given) [Terazosin HCl]	1.12	0.699	0.618	1.15	1.33	1.01
O=C(O)[C@H](O)Cc1ccc(O)c(O)c1 [Danshensu]	1.51	1.33	0.736	0.877	1.33	1.65
Cc1ccc(NC(=O)c2ccc(CN3CCN(C)CC3)cc2)cc1Nc1nccc(-c2cccnc2)n1 [Imatinib (STI571)]	1.85	1.68	1.9	2.04	1.78	1.48
Oc1c(I)cc(I)c2cccnc12 [Diiodohydroxyquinoline]	1.24	1.68	0.746	1.01	0.677	1.2
Clc1ccc(C(Cn2ccnc2)OCc2ccsc2Cl)c(Cl)c1 (stereo not given) [Tioconazole]	1.07	0.786	2.41	1.25	1.14	1.44
O=c1cc(N2CCOCC2)oc2c1ccc1ccccc12	0.913	1.57	1.41	3.23	1.42	4.01
CCN(CC)CC#CCOC(=O)C(O)(c1ccccc1)C1CCCCC1 (stereo not given) [Oxybutynin]	0.749	0.615	1.19	0.788	1.25	0.913
CN1CCC(=C2c3ccccc3CCc3sccc32)CC1 [Pizotifen Malate]	1.65	1.87	2.14	2.2	1.73	1.29
Cn1nc(C(C)(C)C)cc1C(=O)N[C@@H](Cc1cccc(Cl)c1)C(=O)NCC#N [Cathepsin Inhibitor 1]	1.97	2.28	2.22	1.9	1.43	1.92
CCOC(=O)CCC(=O)O[C@H]1[C@H](O[C@@H]2[C@@H](C)[C@H](O[C@H]3C[C@@](C)(OC)[C@@H](O)[C@H](C)O3)[C@@H](C)C(=O)O[C@H](CC)[C@@](C)(O)[C@H](O)[C@@H](C)C(=O)[C@H](C)C[C@@]2(C)O)O[C@H](C)C[C@@H]1N(C)C [Erythromycin Ethylsuccinate]	1.09	0.82	1.09	1.04	0.715	1.3
CCN1CCN(Cc2ccc(-c3cc4c(N[C@H](C)c5ccccc5)ncnc4[nH]3)cc2)CC1	2.34	3.77	1.92	2.96	1.73	1.02
CC(=O)O[C@H]1C(=O)[C@@]2(C)[C@H]([C@H](OC(=O)c3ccccc3)[C@]3(O)C[C@H](OC(=O)[C@H](O)[C@@H](NC(=O)c4ccccc4)c4ccccc4)C(C)=C1C3(C)C)[C@]1(OC(C)=O)CO[C@@H]1C[C@@H]2O [Paclitaxel]	3.07	2.6	4.23	2.69	2.08	2.73
CCOc1cc(CC(=O)N[C@@H](CC(C)C)c2ccccc2N2CCCCC2)ccc1C(=O)O [Repaglinide]	1.98	0.783	1.26	1.42	1.04	1.55
c1ccc(-c2[nH]ncc2-c2ccnc3ccccc23)nc1	0.643	0.916	0.92	1.27	1.24	0.931
